# LMNA splice mod – modulators of lamin A splicing; HeLa LMNA splicing GFP/RFP minigene ratio, 48 h; Potency, µM (series often up to 46.1 µM), inactives show at the top dose ratio change, negative = inhibition, most hits filed as inhibitors; actives 0.01% (n = 200,000); AID 1487; active = well fitted inhibition curve with a large enough effect in the signal ratio, with a control signal flat, not every such curve was filed as active; inconclusive = small, poorly fitted or top-dose-only effect, or effect the other way, or a change in a side signal; the % refers to the signal ratio; also: potency is read from the fitted curve at half-maximal effect
#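 S3 HeLa stable clones carrying a lamin A-EGFP splicing minigene plus DsRed2 were seeded at 600 cells/well in Opti-MEM with 2% FBS, pin-dosed and incubated 48 h at 37°C. Acumen cytometry (488 nm) gave the GFP/RFP total-intensity ratio.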
# PNC inhibitor – blocks assembly of the perinucleolar compartment. actives 3.1% (n = 140,000). AID 2417. activity change (PNC), negative = inhibition, % at 10 µM. PC3M PTB-GFP, PNC prevalence imaging, 16 h; hits give low values;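 active = readout at or below -70, meaning at least 70% loss of cells showing the perinucleolar compartment, a nuclear body marking cancer cells; inconclusive = readout between -30 and a set limit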;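 also: plate controls were DMSO wells for no effect and camptothecin positive control wells for full effect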
#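 PC3M cells stably expressing PTB-GFP, 750–1000 cells/well, treated 16 h at 37 °C with compound (23 nl of library stock), in duplicate. After paraformaldehyde fixation and Hoechst stain, imaged at 20x; PNC prevalence scored by image analysis.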
# KinaseGlo FLuc – counter-screen: inhibitors of Kinase-Glo firefly luciferase | actives 0.28% (n = 200,000) | Q27757 | Kinase-Glo luciferase, ATP luminescence, 8 min | AID 1379 | Potency, µM (highest dose often 38.3 µM), for inactives: top-dose activity change, negative = inhibition, most hits filed as inhibitors; active = well fitted inhibition curve with a large enough effect; inconclusive = small, poorly fitted or top-dose-only effect; also: potency is read from the fitted curve at half-maximal effect; nearly all actives have a fitted effect of over 60% in size
#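 Recombinant Kinase-Glo luciferase, 10 uM ATP (linear range), luciferin; imidazole pH 7.2 / KCl / MgCl2 / Tween / BSA buffer; 8 min RT; luminescence.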
# HPGD block – inhibitors of human 15-hydroxyprostaglandin dehydrogenase (HPGD); purified HPGD, NADH fluorescence kinetic, PGE2 substrate; Potency, µM, without a hit: at the top dose activity change, negative = inhibition, most hits filed as inhibitors; actives 4.3% (n = 150,000); AID 894; also: potency is read from the fitted curve at half-maximal effect
# Target sequence (P15428 whole entry, looked up): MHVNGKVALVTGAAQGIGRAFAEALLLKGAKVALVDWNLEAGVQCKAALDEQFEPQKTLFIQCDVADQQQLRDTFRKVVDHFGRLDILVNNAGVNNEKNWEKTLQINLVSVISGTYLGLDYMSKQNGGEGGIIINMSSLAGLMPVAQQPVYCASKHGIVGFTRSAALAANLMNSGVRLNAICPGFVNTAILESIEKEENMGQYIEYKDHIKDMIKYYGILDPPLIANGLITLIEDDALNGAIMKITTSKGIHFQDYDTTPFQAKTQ
#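 NADH formation kinetics: reaction with 30 uM PGE2 and 1 mM NAD+ (final), 20 nM enzyme, Tris-HCl pH 8 with Tween 20, after 15 min compound preincubation at room temperature. Fluorescence change, last versus first of five reads.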
# ALDH1A1 inh – ALDH1A1 (human) enzyme inhibition; Potency, µM (titrated, usually from 75.3 µM), inactives show at the top dose activity, negative = inhibition, most hits filed as inhibitors; P00352; AID 1030; Purified ALDH1A1, NADH fluorescence, propionaldehyde substrate; actives 7.3% (n = 220,000);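 also: potency is read from the fitted curve at half-maximal effect; plate controls were no enzyme wells and a reference inhibitor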
# The depositor's hits bear a star; ? = inconclusive; . = no result given; [ ] = another dose, or the depositor's remark. Rows were chosen to be rich in hits. Some 10% of all compounds tested hit in one or more screens of this group. Unless noted, calls follow the shape of the dose curve; as a rule, active = well fitted inhibition curve with a large enough effect (not every such curve was filed as active); inconclusive = small, poorly fitted or top-dose-only effect, or another doubt; inactive = no such curve, though single readings can be large or run the other way. Unless noted, % is scaled to controls: 0 for no effect and ±100 for the full control effect.
SMILES,LMNA splice mod,PNC inhibitor,KinaseGlo FLuc,HPGD block,ALDH1A1 inh
CCc1ccc(-n2nc(C)c3c(C)cc(=O)n(CC(=O)Nc4ccc(OC)c(OC)c4)c32)cc1,2%[46 µM],.,.,.,.
O=c1oc2ccccc2cc1-c1nc2c(s1)CCCC2,?,-17,11µM*,?,?
COc1c(C)c2c(c(O)c1CC=C(C)CCC(=O)OCCN1CCOCC1)C(=O)OC2,?,.,4%[39.9 µM],?,?
CNC(=S)Nc1sc2c(c1C(=O)OC)CCC2,.,.,2%,.,?
COC(=O)[C@@]1(Cc2ccccc2)[C@H]2c3cc(C(=O)N4CCCC4)n(CCO)c3C[C@H]2CN1C(=O)c1ccccc1,.,.,-3%,-11%,1%
CC1=C(/C=C/C(C)=C/C=C/C(C)=C\CO)C(C)(C)CCC1,.,.,.,.,25µM*
CCOc1ccc(S(=O)(=O)NCc2csc(C)n2)cc1,?,-91*,1%,-9%,3%
Cc1cc(N2CCN(C)CC2)ccc1NC(=O)c1cccc(S(=O)(=O)N2CCc3ccccc3C2)c1,.,.,0%,.,-12%
Cc1c(Cl)cccc1-n1ncc(C(=O)Nc2ccc(Br)cc2F)c1C1CCNCC1,-9%[46 µM],.,.,.,.
Cc1cccc(C(=O)NCC(c2cccs2)S(=O)(=O)c2cccs2)c1 (centres undefined),-4%[46 µM],.,.,.,.
CN(Cc1ccccc1)C(=S)NC(=O)C1CCCCC1,-10%,1,.,.,0%
COC(=O)c1ccc(Cn2c(=O)cc(C(F)(F)F)c3c(C)nn(C)c32)cc1,1%[46 µM],.,.,.,.
Oc1ccc(N=Nc2cccc(Cl)c2)cc1C=Nc1ccc(N2CCOCC2)cc1,-11%,-25,1%,-26%,?
Cc1no[n+]([O-])c1COc1ccc(/C=C(\C#N)C(N)=O)cc1,20%,69,-2%,-18%,10µM*
[O-]/C(=C(\C(=S)NCCN1CCOCC1)[n+]1ccccc1)c1ccc(Cl)s1,?,.,-6%,.,10µM*
O=C1CN(C(=O)c2ccccc2)c2ccccc2N1,3%,-2,0%,-17%,0%
O=C(NNc1ncc(C(F)(F)F)cc1Cl)c1c(Cl)cccc1Cl,?,-13,3%,-4%,3%
COc1ccc2c(c1)CCC1=C2NC(=S)NC1c1ccc(N(C)C)cc1 (centres undefined),?,.,-4%,.,2.8µM*
O=C(CCCC(=O)N1CCc2ccccc21)N1CCc2ccccc21,3%,4,13%,-8%,10%
CCOC(=O)C1CCN(c2c(NCCCN3CCN(Cc4ccccc4)CC3)c(=O)c2=O)CC1,0%,-11,6%,14µM*,-4%
CC1(C)O[C@H]2O[C@@H]([C@H](O)CON3C(=O)c4ccccc4C3=O)[C@H](O)[C@H]2O1,.,.,.,.,24%[13.5 µM]
Cc1csc(NC(=O)c2nc3nc(C)cc(C)n3n2)n1,-1%,-95*,-10%,-16%,-4%
O=C(N/N=C\c1ccccn1)C1COc2cc3ccccc3cc2O1 (centres undefined),1%[0.0737 µM],?,4%,14µM*,?
CCOc1cc(NC(=S)Nc2cccc(OC)c2)c(OCC)cc1NC(=O)C(C)C,10%,-106*,-1%,-12%,?
CCOC(=O)C1(CCCc2ccccc2)CCN(C(=O)CCN2CCCCC2=O)CC1,.,.,-1%,.,4.5µM*
SMILES,LMNA splice mod,PNC inhibitor,KinaseGlo FLuc,HPGD block,ALDH1A1 inh
C/C(=N/O)c1ccc2cc(Br)c3ccccc3c2c1,.,.,-3%[7.66 µM],-3%,-9%[13.5 µM]
O=C(CCn1nc(-c2ccccc2)c2ccccc2c1=O)N1CCN(c2ccccc2)CC1,-4%,-23,-1%,-11%,22µM*
O=C(COc1ccccc1Cl)NC(=S)Nc1ccc(CN2CCOCC2)cc1,9%,18,8%,25µM*,-1%
COc1ccc(NC(=O)N2CCCC3(CCN(C(=O)c4cccc(F)c4)CC3)C2)cc1,.,.,-4%,-9%,?
O=C(CSc1nnc(SCc2ccc(Cl)cc2)s1)N/N=C/c1c[nH]c2ccccc12,0%,-83*,-6%,-18%,-1%
O=C(NCc1ccccc1)c1cc2ccccc2o1,1%[46 µM],-20,1%,18µM*,?
Cc1ccc(C)c(N2CCN(C(=O)Cn3c(=O)c4cccn4c4ccc(F)cc43)CC2)c1,-11%[46 µM],.,.,.,.
CCOCCCNC(=O)C(c1ccccc1)N(Cc1ccc2c(c1)OCO2)C(=O)c1ccccc1O (centres undefined),.,.,.,.,10µM*

# Compound activity: PubChem BioAssay, National Center for Advancing Translational Sciences (NCATS)
